The list is not random: actives were taken first. Their share in the collection is about 2.4%.
POLK inh – qHTS for Inhibitors of Polymerase Kappa | purified Pol kappa, fluorescent DNA synthesis assay, 10 min | Potency, µM (top dose mostly 107 µM), for inactives: at the top dose activity, negative = inhibition, hits mostly inhibitors | 400,000 tested, 0.53% active | AID 588579, 2011; further: on the % scale 0 is the no-effect control and ±100 the full control effect
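Activity was followed as the change in fluorescence between reads at 0 and 10 min after starting the reaction with 50 nM substrate. Beforehand, 10 nM polymerase had been preincubated with compound for 15 min at room temperature.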
Pol iota inh – qHTS for Inhibitors of Polymerase Iota; Pol iota fluorescent replication assay, 10 min; Potency, µM (titrated, usually from 115 µM), for the others: at the highest dose activity, negative = inhibition, most hits filed as inhibitors; 390,000 tested, 1% active; AID 588590, 2011
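Pol iota at 10 nM preincubated 15 min with compounds at room temperature; reaction started with fluorescent substrate, 50 nM final. Fluorescence read kinetically at 0 and 10 min; buffer-only wells as negative control.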
Pol beta inh – qHTS Assay for Inhibitors of DNA Polymerase Beta. P06746. Pol beta primer extension/strand displacement, fluorescence kinetic. Potency, µM (top dose mostly 114 µM), for inactives: top-dose activity change, negative = inhibition, usual class: inhibitors. 340,000 tested, 1.3% active. AID 485314, 2010; further: on the % scale 0 is the no-effect control and ±100 the full control effect
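Human Pol beta at 10 nM; strand-displacement substrate 50 nM final. Compound exposure 15 min at room temperature before start, reaction 10 min at room temperature.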
POLH inh – qHTS for Inhibitors of Polymerase Eta. DNA polymerase eta (Homo sapiens), Q9Y253. recombinant Pol eta, fluorescent DNA replication assay. Potency, µM (series often up to 114 µM), for the others: at the highest dose activity change, negative = inhibition, hits mostly inhibitors. 390,000 tested, 1.2% active; further: on the % scale 0 is the no-effect control and ±100 the full control effect
Target sequence (Q9Y253 whole entry, looked up): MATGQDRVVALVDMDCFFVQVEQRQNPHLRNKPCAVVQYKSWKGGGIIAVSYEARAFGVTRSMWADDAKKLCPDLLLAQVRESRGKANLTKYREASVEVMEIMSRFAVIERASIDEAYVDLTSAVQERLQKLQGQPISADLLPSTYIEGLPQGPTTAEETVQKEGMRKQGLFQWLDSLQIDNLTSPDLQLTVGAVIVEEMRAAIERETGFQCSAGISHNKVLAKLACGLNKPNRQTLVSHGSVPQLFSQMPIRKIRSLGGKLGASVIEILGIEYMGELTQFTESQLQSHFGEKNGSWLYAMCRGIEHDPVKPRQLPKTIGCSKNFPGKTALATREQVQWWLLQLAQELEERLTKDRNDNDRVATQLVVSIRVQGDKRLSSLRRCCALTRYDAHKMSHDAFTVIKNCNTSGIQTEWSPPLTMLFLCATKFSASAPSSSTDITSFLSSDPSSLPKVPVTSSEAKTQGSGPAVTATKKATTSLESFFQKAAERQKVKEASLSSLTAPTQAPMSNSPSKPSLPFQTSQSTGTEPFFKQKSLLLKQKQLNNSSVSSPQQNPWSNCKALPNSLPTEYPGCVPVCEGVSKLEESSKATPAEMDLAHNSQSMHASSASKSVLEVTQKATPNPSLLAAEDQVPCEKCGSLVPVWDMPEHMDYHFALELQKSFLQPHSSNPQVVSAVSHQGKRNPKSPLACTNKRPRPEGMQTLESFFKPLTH
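Pol eta (10 nM) was preincubated with compounds for 15 min at room temperature, after which fluorescent replication substrate (50 nM final) was added to start the reaction. Fluorescence was read kinetically at 0 and 10 min.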
TDP1 inh – qHTS Assay for Inhibitors of Tyrosyl-DNA Phosphodiesterase (TDP1) | Tyrosyl-DNA phosphodiesterase 1 (Homo sapiens), Q9NUW8 | Potency, µM (series often up to 130 µM), for inactives: at the top dose activity change, negative = inhibition, actives largely listed as inhibitors | 350,000 tested, 0.28% active | AID 485290, 2010 | recombinant TDP1, AlphaScreen DNA substrate cleavage; further: on the % scale 0 is the no-effect control and ±100 the full control effect; nearly all actives have a fitted effect of over 40% in size
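Tdp1 1 nM final; 15 min RT w/ cpd; substrate 15 nM, 5 min; beads 10 ug/ml, 10 min; AlphaScreen read. Neg ctrl: no enzyme.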
* = called active by the depositor; u = inconclusive; x = no result shown; [ ] = dose if it differs, or a comment. The call rests on the fitted dose curve; in most records, active means well fitted curve in the direction sought with a large enough effect; inconclusive means small, poorly fitted or top-dose-only effect, or another doubt; inactive means no such curve, though single readings can be large; an effect the other way counts as inactive or inconclusive. Potency means the concentration at half of the fitted maximal effect.

SMILES	POLK inh	Pol iota inh	Pol beta inh	POLH inh	TDP1 inh
Nc1nonc1C(=O)N/N=C/c1ccc(-c2cccc(C(=O)O)c2)o1	x	x	18µM*	x	x
Cc1ccc(Cl)cc1NC(=O)c1oc2ccc(S(=O)(=O)N(C)C3CCCCC3)cc2c1C	-10%[60.1 µM]	3%	12%	-13%	-3%
COc1cc(/C=C/c2cccc[n+]2C)ccc1OCC(=O)Nc1cccc(Cl)c1	-21%	u	40µM*	-1%	x
CCCCCCCCCCCCN1[C@@H](CC(=O)O)c2cc(C(F)(F)F)ccc2S1(=O)=O	u	u	x	45µM*	x
Cc1cccc(NC(=O)Cc2cccs2)n1	-33%	5%	40µM*	11%	0%
COc1ccc(NC(=O)CN2C(=O)COc3ccc(S(=O)(=O)NC4CCCC4)cc32)cc1OC	-5%	10%	12%	-8%	6%
COc1cc(/C=C2\C(=O)N(c3ccc(NC(C)=O)cc3)N=C2c2ccccc2)ccc1O	-10%	u	49%	10%	8%
O=C(COC(=O)/C=C/c1ccc(Br)o1)NC1CCCCC1	79µM*	22µM*	x	u	x
O=S(=O)(O)c1cc(O)c2c(N=Nc3ccc(Nc4ccccc4)c4c(S(=O)(=O)O)cccc34)cc(S(=O)(=O)O)cc2c1	3.2µM*	x	x	x	9%
O=C(CCN1C(=O)/C(=C\c2ccccc2F)SC1=S)Nc1ccc(C(=O)O)c(O)c1	x	x	1%	x	7%
CS(=O)(=O)C1=NN2C(=N)/C(=C\c3ccc(OC(=O)c4ccco4)cc3)C(=O)N=C2S1	-19%	2%	u	-3%	50µM*
CC(C)(C)n1ncc2c(=O)n(Cc3ccc(Cl)c(SC(F)(F)F)c3)cnc21	-18%	-4%	x	x	x
Oc1ccc(/C=N/N=C/c2ccc(O)cc2)cc1	-1%	20%	0%	-9%	-3%
NC(=S)N/N=C/c1ccc(-c2ccccc2)o1	0%	33%	-2%	-16%	7%
CCOc1cccc(=O)c2c(C)n(Cc3ccco3)c(C)c12	-13%	12%	25µM*	-13%	-4%
C=CSc1sc(Cl)c(N(CC)CC)c1[N+](=O)[O-]	-7%	u	20µM*	u	0%
NC(=O)Cn1c(=O)n(-c2ccc(F)c(Cl)c2)c(=O)c2sc3ccccc3c21	-3%	19%	22%	-12%	4%
COc1ccc2nc(N3CCCCC3)c(/C=C3\SC(=S)NC3=O)cc2c1	8%	-11%	-21%	35µM*	x
CCCc1cc2c(=O)c(-c3nc4ccccc4s3)c(COCC(=O)O)oc2cc1O	-22%	u	-27%	79µM*	0%
CC(=O)N1CCOc2cc(S(=O)(=O)NCc3ccccc3Cl)c(Cl)cc21	-13%	u	-3%	-12%	6.3µM*
CCCCN(CC)CCNC(=O)c1cc2c(-c3ccc(Cl)cc3)nn(C)c2s1	-13%	u	3.2µM*	-8%	0%
COc1ccc(Cl)cc1NC(=O)c1nc(S(C)(=O)=O)ncc1N(Cc1ccc(C)cc1)Cc1ccco1	11%	0%	0%	0%	3%
Cc1ccc(-n2nc(CO)c(C(=O)NCCCCc3ccccc3)n2)cc1C	0%	-18%	13%	-8%	5%
Cc1ccc(-c2cc(C(=O)N3CCN(c4ccc(F)cc4)CC3)c3ccccc3n2)o1	-21%	35µM*	28µM*	u	-2%
COc1ccccc1CCNC(=O)Cn1ccc2cc(S(=O)(=O)N3CCCCC3)ccc21	u	89µM*	2%	-6%	8%
SMILES	POLK inh	Pol iota inh	Pol beta inh	POLH inh	TDP1 inh
Cc1cccc(N2CC(C(=O)Nc3nnc(SCC(=O)N4CCOCC4)s3)CC2=O)c1 (centres undefined)	-27%	u	28µM*	45µM*	6%
COC(=O)c1ccc(Cn2c(O)c(N=NC(N)=S)c3ccccc32)o1	u	32µM*	u	50µM*	-3%
CC1CCN(C(=O)CSc2nnc(NC(=O)Nc3ccccc3)s2)CC1	-9%[60.1 µM]	11%	2%	-8%	5%
O=C(C[n+]1ccccc1Cl)c1cccc([N+](=O)[O-])c1	-5%	20%	x	x	x
COC(=O)c1ccc2c(c1)C(C)(C)C(/C=C/c1ccc(O)cc1)=[N+]2C	28µM*	25µM*	u	17%	6%
COc1cc(NC(=O)c2cc([N+](=O)[O-])ccc2NC(=O)CNCc2ccccn2)cc(OC)c1	4%	70%	u	u	56µM*
COc1ccccc1NC(=O)COC(=O)c1ccc([N+](=O)[O-])s1	-33%	79µM*	7.1µM*	u	5%
COc1cccc(OCCOc2ccc(/C=C3\C(=N)N4N=C(S(C)(=O)=O)SC4=NC3=O)cc2OC)c1	-31%	u	-29%	-16%	x
CCCCc1nc2c(c3c1C[C@H](C)OC3)CN(S(=O)(=O)c1ccc(Cl)c3nonc13)CC2	x	x	x	x	10%[21 µM]
CCC(C)NC(=O)C1CCN(C(=O)c2cc3sccc3n2Cc2ccc(Cl)cc2)CC1 (centres undefined)	9%	u	17%	-16%	3%
CN(C)S(=O)(=O)c1cccc(C(=O)OCC(=O)Nc2sccc2C(N)=O)c1	u	u	9%	20µM*	1%
NNC(=O)c1cc(O)c(O)c(O)c1	56µM*	u	3.2µM*	-1%	x
CCOC(=O)C1Nc2ccc(C)cc2C2C=CCC12 (centres undefined)	-22%	u	x	-11%	x
CCOC(=O)c1cnn(-c2nc(SC)nc3sc4c(c23)CCC4)c1N	-15%	u	10µM*	u	-4%
O=C(COC(=O)c1ccc([N+](=O)[O-])s1)NCCc1ccccc1	u	56µM*	x	u	2%
COC1=C(Nc2ccc(O)cc2)C(=O)c2ccccc2C1=O	-17%	25µM*	u	-11%	7%
Cc1cc2c(c(=O)o1)C(c1ccc([N+](=O)[O-])o1)C(C#N)=C(N)O2 (centres undefined)	79µM*	20µM*	u	-3%	x
CCc1ccc(NC(=O)Cn2ccn(-c3ccc(OC)cc3)c(=O)c2=O)cc1	-11%	11%	32µM*	-6%	0%
O=C(O)/C(CC(=O)c1ccc(Cl)cc1)=N/Nc1ccc([N+](=O)[O-])cc1[N+](=O)[O-]	u	u	u	89µM*	x
Cc1cccc(N2CCN(C(=O)c3c4c(nc5ccccc35)C(=O)N(C3CCCCC3)C4)CC2)c1C	6%	20%	-16%	-24%	8%
NCCCCCN	14%[60.1 µM]	x	x	x	7%
CN(C)Cc1ccccc1-c1cncnc1NCc1ccccc1	-7%[60.1 µM]	x	x	x	x

Compound activity deposited in PubChem BioAssay by National Center for Advancing Translational Sciences (NCATS).
